# Records with an inconclusive call do not appear. Activity calls are given as the source filed them. Rule for the calls: active = hit-call score of the fitted dose curve at least 0.9, where 1 is the maximum; inconclusive = response in the unintended direction; inactive = score below 0.9.
# Assay: CCTE_Mundy_HCI_iCellGluta_NOG_NeuriteLength: CCTE's Neurite Outgrowth Assay in iCellGluta cells for Neurite Length, Mundy Lab (AID 2284318)
# Procedure: CCTE_Mundy_HCI_iCellGluta_NOG is a multiplexed, cell-based-readout assay that uses iCell GlutaNeurons from FUJIFILM Cellular Dynamics, Inc. (FCDI), human glutamatergic enriched neurons derived from induced pluripotent stem (iPS) cells, with measurements taken at 50.33 hours after chemical dosing in a microplate: 96-well plate.CCTE_Mundy_HCI_iCellGluta_NOG_NeuriteLength is one of four components of the CCTE_Mundy_HCI_iCellGluta_NOG assay. It measures neurite outgrowth related to neurite length using High Content Imaging of fluorescently labelled markers.Data from the assay component CCTE_Mundy_HCI_iCellGluta_NOG_NeuriteLength was analyzed at the endpoint CCTE_Mundy_HCI_iCellGluta_NOG_NeuriteLength in the positive analysis fitting direction relative to DMSO as the negative control and baseline of activity. Using a type of morphology reporter, loss-of-signal activity can be used to understand developmental effects.
# Exposure starts 2 hours post-plating by adding 10 ul of the working solution to 90 ul of media in the wells for a 1/10 dilution. Forty-eight hours after chemical treatment cells are fixed by direct addition of 100 ul of warm (37C) Dulbecco's phosphate buffered saline (DPBS) fixative solution containing 8% paraformaldehyde, 8% sucrose, and 0.1% of 3 mg/ml Hoechst 33342 into each well. Primary antibodies are prepared by dilution in Immunocytochemical Staining Buffer (ISB), 10X Dulbecco's PBS, 0.1% Saponin, 5% Bovine Serum Albumin, 0.5% NaN3 (Sodium Azide) and betaIII-tubulin (rabbit anti-betaIII-tubulin, 1:800) followed by Alexa Fluor-488 secondary (1:500) to label neuronal cell bodies and neurites. A Cellomics ArrayScan VTi HCS Reader is used for automated image acquisition and analysis of neurite outgrowth.
row,Compound,outcome
1,O=C(O)CCC(F)(F)C(F)(F)C(F)(F)C(F)(F)C(F)(F)C(F)(F)C(F)(F)F,inactive
2,O=C(O)CCC(F)(F)C(F)(F)C(F)(F)F,inactive
3,NC(=O)C(F)(F)C(F)(F)C(F)(F)C(F)(F)C(N)=O,inactive
4,NC(=O)C(F)(F)C(F)(F)C(F)(F)C(F)(F)C(F)(F)C(F)(F)C(F)(F)F,inactive
5,NC(O)(C(F)(F)F)C(F)(F)F,inactive
6,OCCCCC(F)(F)C(F)(F)C(F)(F)C(F)(F)F,inactive
7,OCCCC(F)(F)C(F)(F)C(F)(F)C(F)(F)C(F)(F)C(F)(F)C(F)(F)C(F)(F)F,inactive
8,O=C(O)C(F)(F)C(F)(F)C(F)(F)OC(F)(F)F,inactive
9,CCN(CCO)S(=O)(=O)C(F)(F)C(F)(F)C(F)(F)C(F)(F)C(F)(F)C(F)(F)C(F)(F)C(F)(F)F,inactive
10,O=C(F)C1(F)C(F)(F)C(F)(F)C(F)(F)C(F)(F)C1(F)F,inactive
